This is a sample that favours compounds with a hit; in the whole collection about 2.1% have one here.
ROS inducer – raises reactive oxygen species in U2OS cancer cells | ROS induction (% of piperlongumine), % at 10 µM | U2OS ROS induction, H2DCF-DA fluorescence | AID 624156 | hit rate 2% among 46,000; in the data active = ROS induction above about 79%, passing the limit was not always enough; inconclusive = no clear call, values can overlap the other calls;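 also: 0% = DMSO vehicle median and 100% = reference compound median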
YB-1 expr inh – YB-1 expression inhibition; hit rate 0.37% among 30,000; delta delta Cp (YB-1 minus CDIP) (test concentration not listed); U2OS, qRT-PCR YB-1 vs CDIP delta delta Cp, 16 h; stronger effect = higher value; zero = DMSO, each unit about twofold;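 active = delta delta Cp rounded down to an integer at or above 3, about 3 SD of DMSO wells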;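 also: higher means less YB-1 transcript or more CDIP transcript relative to DMSO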
* marks the source's active call; other numbers are inactive results; ? = inconclusive; · = no result shown.

SMILES | ROS inducer | YB-1 expr inh
Cc1noc2ncnc(SCC(=O)Nc3cc(Cl)cc(Cl)c3)c12 | 26 | ·
CCc1ccc2nc(Nc3nc4ccccc4c(=O)[nH]3)nc(C)c2c1 | 132* | ·
Cc1ccc2nc(Nc3nc(CSc4nnc(C)s4)cc(=O)[nH]3)nc(C)c2c1 | 49 | ·
COc1ccc(NC(=O)N(C)C[C@H]2Oc3ccc(NC(=O)c4ccncc4)cc3CC(=O)N([C@@H](C)CO)C[C@@H]2C)cc1 | 0 | -0.12
COc1ccc(-c2cc(-c3ccccc3)nc(SCC(=O)N3CCCCC3)c2C#N)cc1 | 54 | ·
COc1ccc(C#Cc2ccc3c(c2)[C@]2(C(=O)N3)[C@H](c3ccc(OCCO)cc3)N3[C@H](c4ccccc4)[C@H](c4ccccc4)OC(=O)[C@H]3[C@@H]2C(=O)N2CCN(c3ncccn3)CC2)cc1 | 19 | 0.12
CCOC(=O)CN1C(=O)S/C(=C\c2ccc(C(=O)O)cc2)C1=O | 1 | ·
C[C@H]1CN([C@@H](C)CO)C(=O)Cc2cc(NC(=O)Nc3ccccc3)ccc2O[C@@H]1CN(C)CC1CCCCC1 | 2 | 0.29
Cc1nc2c(cnn2-c2ccccc2)c(=O)n1NC(=O)Nc1ccc(Cl)c(Cl)c1 | 25 | 9.9*
CC(C)NC(=O)Nc1ccc2c(c1)CC(=O)N([C@H](C)CO)C[C@H](C)[C@H](CN(C)Cc1ccncc1)O2 | 113* | -0.4
C[C@@H]1CCCCO[C@H](CN(C)C(=O)Nc2cccc3ccccc23)[C@@H](C)CN([C@H](C)CO)C(=O)c2cc(NC(=O)C3CCCCC3)ccc2O1 | 22 | 0.011
C[C@@H]1CCCCO[C@H](CN(C)C(=O)CCCN(C)C)[C@@H](C)CN([C@H](C)CO)C(=O)c2cc(NC(=O)C3CCCCC3)ccc2O1 | 105* | 0.24
COCCOC(=O)N1C(=O)[C@@]2(c3ccccc31)[C@H](c1ccccc1OCCO)N1[C@H](c3ccccc3)[C@H](c3ccccc3)OC(=O)[C@H]1[C@@H]2C(=O)N1CCN(c2ncccn2)CC1 | 111* | -0.065
COC(=O)C1c2c(oc3cc(CO)cc(O)c3c2=O)C=CC1O (stereo not drawn) | 137* | 0.37
CCC(Sc1nc2cc(OC)c(OC)cc2c(=O)n1Cc1ccco1)C(=O)Nc1ccc(C)cc1 (stereo not drawn) | 4 | ·
O=C(c1ccc(Br)cc1)c1cc2c(cc1Br)OCCCO2 | 131* | -0.48
COC(=O)c1cccc(-n2c(CCC(=O)O)ccc2-c2ccccc2)c1 | -16 | ·
COc1cc2c(N3C(=O)CCC3=O)c3c(=O)oc(C)cn3c2cc1OC | -1 | ·
Cc1cc(NC(=O)C2CCCCC2C(=O)O)ccc1NC(=O)c1ccccc1 (stereo not drawn) | 126* | ·
C[C@@H]1CN([C@H](C)CO)C(=O)c2cccc(NS(=O)(=O)c3ccc(F)cc3)c2O[C@H]1CN(C)C(=O)Nc1ccc(C(F)(F)F)cc1 | 92* | -0.0016
COc1cc(Cl)c(C)cc1NC(=O)CN(C)S(=O)(=O)c1ccc(Br)cc1 | 7 | ·
c1ccc(Cn2ccnc2SCc2nnc(-c3ccccc3)o2)cc1 | 105* | ·
Cc1cccc(N(CC(=O)Nc2ccc(I)cc2C)S(C)(=O)=O)c1 | 129* | ·
COc1ccc(S(=O)(=O)Nc2ccc3c(c2)C(=O)N([C@H](C)CO)C[C@H](C)[C@@H](CN(C)Cc2ccc(Oc4ccccc4)cc2)O3)cc1 | 15 | 14*
C[C@@H]1CN([C@@H](C)CO)C(=O)CCCn2nncc2CO[C@@H]1CN(C)C(=O)Nc1ccc(C(C)(C)C)cc1 | 114* | -0.05
SMILES | ROS inducer | YB-1 expr inh
O=C1O[C@H](c2ccccc2)[C@H](c2ccccc2)N2[C@H]1[C@@H](C(=O)N1CCCCCCC1)[C@]1(C(=O)Nc3ccccc31)[C@H]2c1ccccc1OCCO | 48 | -0.39
COc1cccc(C(=O)Nc2ccc(NC(=O)C3CCCCC3C(=O)O)cc2)c1 (stereo not drawn) | 24 | ·
Cc1ccc(S(=O)(=O)Nc2ccc3c(c2)CC(=O)N([C@H](C)CO)C[C@H](C)[C@H](CN(C)S(=O)(=O)c2cccs2)O3)cc1 | 96* | 0.72
Cc1noc(C)c1S(=O)(=O)Nc1cccc2c1O[C@H](CN(C)S(=O)(=O)c1ccc(Cl)cc1)[C@H](C)CN([C@@H](C)CO)C2=O | 103* | -0.21
C[C@@H]1CN([C@H](C)CO)C(=O)c2cc(NC(=O)c3ccncc3)ccc2O[C@@H]1CN(C)Cc1ccc(-c2ccccc2)cc1 | 113* | -0.28
O=C(NCc1sccc1COc1ccc(Cl)cc1)Nc1ccccc1F | -5 | ·
Cc1ccc(Nc2ncc(C(=O)NCCC3=CCCCC3)c3ccccc23)cc1Cl | -11 | ·
CCC(C)NC(=O)c1cnn2c(C(F)(F)F)cc(-c3ccccc3)nc12 (stereo not drawn) | 129* | ·
COc1ccc(S(=O)(=O)Nc2ccc3c(c2)C(=O)N([C@H](C)CO)C[C@@H](C)[C@@H](CN(C)Cc2ccc(Oc4ccccc4)cc2)O3)cc1 | 32 | -0.42
O=C(CSc1nc2ccccc2c2nc3ccccc3n12)NCCc1ccccc1 | 53 | ·
CCN(CC)C(=O)CSc1nc(N)c(C#N)c(CC(C)C)c1C#N | 14 | ·
CCN(CC)C(=S)Oc1ccc(C(=O)Nc2cccc3ccccc23)cc1 | 42 | ·
c1ccc(Nc2ncnc3sc4c(c23)CCCC4)cc1 | 103* | ·
Cc1ccc(N2CCN(C(=O)c3cnn4c(C)c(Cc5ccccc5Cl)c(C)nc34)CC2C)cc1 (stereo not drawn) | 0 | ·
S=C1NCN(C2CCCCC2)CN1 | -2 | 0.44
CCCc1c(C(=O)OCC)c(C(=O)OCC)c2c(-c3ccccc3)nc(N3CCOCC3)nn12 | 114* | 3.2*
C(=Nc1ccc(N2CCOCC2)cc1)c1ccc(Sc2nc3ccccc3[nH]2)o1 | -4 | ·
C[C@H]1CN([C@@H](C)CO)C(=O)Cc2cc(NC(=O)C3CCCCC3)ccc2O[C@H]1CN(C)CC1CCCCC1 | 12 | -0.46
CCc1ccc(NC(=O)c2cc3c(s2)-c2ccccc2S(=O)(=O)C3)cc1 | 50 | ·
COC(=O)c1cc(O)cc(OC)c1C(=O)c1c(O)cc(C)cc1O | 94* | -0.4
O=S(=O)(Cc1cccc(C(F)(F)F)c1)Cc1nc(-c2ccc(C(F)(F)F)cc2)cs1 | -10 | ·
C=CCN1C(=O)[C@@]2(O[C@@H](CCn3cc(CCO)nn3)[C@H]([Si](C)(C)c3ccc(OC)cc3)[C@H]2C)c2cc(N3CCOC3=O)ccc21 | 45 | 0.38

Source: PubChem BioAssay
